# In the library only some 11% were active in any assay of this set; here they are far more common.
# G9a block = blocks human histone lysine methyltransferase G9a; Q96KQ7; G9a H3K9 monomethylation, AlphaScreen, 2 h; Potency, µM (top dose mostly 102 µM), for inactives: top-dose activity, negative = inhibition, hits mostly inhibitors; 8.8% of 350,000 active; note: % is set by controls: 0 for no effect and ±100 for the full control effect; nearly all actives have a fitted effect of over 75% in size
#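 G9a (20 nM) preincubated 15 min RT with compounds, then 500 nM biotinylated H3K9 peptide and 20 uM SAM added; 2 h RT reaction. Monomethyl-H3K9 product detected by AlphaScreen with anti-H3K9me1 antibody, streptavidin donor and anti-rabbit IgG acceptor beads.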
# L3MBTL1 inh = blocks human L3MBTL1; Q9Y468; AlphaScreen L3MBTL1–H3K9me1 peptide binding; Potency, µM (titrated, usually from 57.1 µM), without a hit: top-dose activity, negative = inhibition, most hits filed as inhibitors; 0.66% of 230,000 active; AID 485360; note: % is set by controls: 0 for no effect and ±100 for the full control effect; nearly all actives have a fitted effect of over 60% in size
#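 L3MBTL1 (50 nM) pre-complexed 30 min with biotinylated H3(1-15)K9me1 peptide (75 nM), then compounds added for 30 min at room temperature; AlphaScreen streptavidin donor/nickel chelate acceptor beads (10 ug/mL final) read after 30 min dark incubation.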
# BAZ2B block = blocks human BAZ2B. Q9UIF8. AlphaScreen BAZ2B-H3K14Ac peptide displacement. Potency, µM (doses to about 114 µM), for the others: at the top dose activity change, negative = inhibition, most hits filed as inhibitors. 4.4% of 360,000 active; note: % is set by controls: 0 for no effect and ±100 for the full control effect; nearly all actives have a fitted effect of over 60% in size
#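 AlphaScreen displacement of biotin-H3(5-23)K14Ac peptide (50 nM final) from BAZ2B (50 nM final) in PBS pH 7.4, 0.01% Tween-20; complex preformed 30 min RT, then compounds (top 110 uM) 30 min RT, beads 20 min dark.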
# HP1b chromo inh = HP1-beta chromodomain-methylated histone interaction inhibition; P83916; AlphaScreen HP1-beta / biotin-H3K9me3 peptide binding; Potency, µM (series often up to 114 µM), without a hit: at the highest dose activity change, negative = inhibition, actives largely listed as inhibitors; 0.56% of 390,000 active; AID 540317; note: nearly all actives have a fitted effect of over 70% in size
#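 Compound inhibition of the preformed complex between 50 nM HP1-beta and 50 nM biotinylated H3K9me3 peptide was read by AlphaScreen. Buffer was PBS pH 7.4 with 0.01% Tween-20. Incubations ran 30 min at room temperature, with 10 ug/mL donor/acceptor beads.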
# JMJD2A Tudor inh = inhibitors of human JMJD2A Tudor domain; O75164; AlphaScreen JMJD2A-Tudor / H3K4me3 peptide binding; Potency, µM (highest dose often 114 µM), inactives show at the highest dose activity change, negative = inhibition, hits mostly inhibitors; 4.4% of 390,000 active; AID 504339; note: % is set by controls: 0 for no effect and ±100 for the full control effect; nearly all actives have a fitted effect of over 50% in size
# The depositor's hits bear a star; ? = inconclusive; . = no result shown; ! = repeats disagree; [ ] = remark or other dose. Calls come from the whole dose curve; as a rule, active = well fitted inhibition curve with a large enough effect; inconclusive = small, poorly fitted or top-dose-only effect; inactive = no such curve, though single readings can be large or run the other way. Potency is the fitted concentration of half-maximal effect.
SMILES,G9a block,L3MBTL1 inh,BAZ2B block,HP1b chromo inh,JMJD2A Tudor inh
COc1cccc(C(=O)NC(=S)Nc2ccc(N(C)C)cc2)c1,10µM*,?,10µM*,?,25µM*
CCOCC(=O)Nc1nc2ccc(OC)cc2s1,-8%[12.7 µM],-2%,0%,59%,-7%
Cc1ccc(-n2c3c(c(=O)[nH]c2=O)C(NS(=O)(=O)c2ccc(Cl)cc2)(C(F)(F)F)C(=O)N3)cc1 (stereo not drawn),50µM*!,4%,-4%,25%,-11%
O=[N+]([O-])c1ccc(N2CCCCC2)cc1NCCOc1ccccc1,?,-8%,?,?,-10%
O=C(N1CCc2ccc(S(=O)(=O)N3CCN(S(=O)(=O)c4ccc5c(c4)OCCO5)CC3)cc2C1)C(F)(F)F,.,.,.,.,-4%
O=C(NNS(=O)(=O)c1ccc(Br)cc1)c1csnn1,50µM*,8%,-6%,-4%,?
Cc1c(CNC(C)CCc2ccccc2)c(C(=O)O)c(C)n1Cc1ccc(F)cc1 (stereo not drawn),-2%[59 µM],.,1%,15%,-16%
CCOc1ccc(NC(=O)c2ccc(NC(=O)N3CCSc4ncccc43)cc2)cc1,-3%[59 µM],.,-2%,28%,12%
CC(=O)Nc1ccc(S(=O)(=O)Nc2cc(S(=O)(=O)N3CCCCC3)ccc2O)cc1,28µM*,10%,-3%,7%,?
COc1ccc(S(=O)(=O)NCC(c2ccco2)S(=O)(=O)c2ccc(C)cc2)cc1C (stereo not drawn),2%[59 µM],.,-23%,13%,-24%
O=[N+]([O-])c1cc(O)c2ncccc2c1,2%,.,5.6µM*,30%,18µM*
COc1ccc(C2/C(=C(/O)c3ccc(F)cc3)C(=O)C(=O)N2c2ccccn2)cc1OC (stereo not drawn),-10%,12%,-2%,23%,18µM*
COc1ccc(C2=CC(=O)CC(c3ccc(OC)cc3)C2)cc1 (stereo not drawn),-3%,0%,-17%,29%,-3%
CCCCn1c(N)c(N(CCOC)C(=O)COc2ccc(Cl)cc2)c(=O)[nH]c1=O,2%,3%,-3%,37%,4%
CCc1nnc(NC(=O)c2cc(-c3ccc(C)o3)nc3ccccc23)s1,?,-8%,-20%,8%,89µM*
O=C1N=c2ccccc2=C1c1sc(=S)n(NC(=O)c2ccccc2)c1O,40µM*,.,?,12%,-17%
CCOC(=O)c1c2c(n(Cc3ccccc3)c1C)C(=O)C(=O)c1ccccc1-2,.,.,.,25µM*,7.1µM*
O=C(NC(=S)NNC(=O)c1ccccc1O)c1cccc([N+](=O)[O-])c1,52%[2.33 µM],.,45µM*,-18%,79µM*
CN1CC=C2C(C#N)=C(N)C(C#N)(C#N)[C@H](c3cccc(Cl)c3)C2C1 (stereo partly drawn),25µM*,.,-35%,46%,-9%
CS(=O)(=O)c1sc(C#N)c2c1C(=O)CC(c1ccccc1)C2 (stereo not drawn),25µM*,-10%,-38%,10%,-21%
CC(=O)Nc1ccc(NC(=O)C2CCN(S(=O)(=O)c3ccc4c(c3)CCCC(=O)N4)CC2)cc1,4%[59 µM],.,8%[57.1 µM],41%,-6%
CSC1=NCCN1C(=O)c1c(F)cccc1Cl,50µM*,.,-1%,51%,-4%
Cc1nc(N2CCCCC2)sc1C(=O)c1cccc([N+](=O)[O-])c1,?,-3%,40µM*,?,?
CCNC(=O)c1ccc2nc(-c3ccccc3)c(-c3ccccc3)nc2c1,.,.,.,22%[57 µM],-12%[57.1 µM]
O=C(CC1N=C2c3ccccc3N=C(SCc3ccc(Cl)cc3)N2C1=O)NCc1ccco1 (stereo not drawn),50µM*,-6%,?,-12%,?
SMILES,G9a block,L3MBTL1 inh,BAZ2B block,HP1b chromo inh,JMJD2A Tudor inh
Cc1nc(C(C)NC(=O)c2ccc(OC3CCN(Cc4ccccn4)CC3)cc2)c(C)s1 (stereo not drawn),7%,.,79µM*,59%,-34%
CC1=NN(c2ccc(C(=O)O)cc2)C(=O)/C1=C\c1ccc(OC(=O)c2cccs2)cc1,32µM*,?,?,-8%,-6%[11.4 µM]
Nc1nc(-c2ccc3c(c2)CCCC3)cs1,18µM*,-1%,45µM*,-33%,?
CCOC(=O)C(C)Sc1nc2c(c(=O)[nH]c(=O)n2C)n1Cc1ccc(Cl)cc1 (stereo not drawn),11µM*,5%,-2%,-24%,-17%
Cn1c(=O)c(=O)n(C)c2cc(N3CCCCC3)c(NS(=O)(=O)c3ccc([N+](=O)[O-])cc3)cc21,32µM*,.,-37%,39%,-31%
C#CCOCCOCCOCCNc1nc(N2CCN(C(=O)[C@H](CCCCN)n3cc(CN)nn3)CC2)nc(N2CCN(C(=O)[C@H](CCCN=C(N)N)n3cc(C(N)[C@H](C)CC)nn3)CC2)n1 (stereo partly drawn),.,-2%,.,18%,79µM*
CCCCn1c(N)c(N(CCC(C)C)C(=O)C(C)N2C(=O)c3ccccc3C2=O)c(=O)[nH]c1=O (stereo not drawn),13µM*,-2%,9%,14%,-5%
C(=C\c1ccco1)/C=N/n1cnnc1,40µM*,?,-4%,30%,-13%
Cc1c(C)n(C)c2ccc(C(=O)NCCCN3CCOCC3)cc12,-13%,.,-22%[57.1 µM],4%,?
CCn1c(C)cs/c1=N\C(=S)Nc1ccccc1C,?,-25%,40µM*,-17%,?
Cc1cc(C(=O)NCc2ccco2)c2ccccc2n1,?,.,-14%,29%,-5%
CC1Cc2cc(S(=O)(=O)CCC(=O)Nc3ccc(F)cc3Cl)ccc2N1C(=O)C1CC1 (stereo not drawn),-1%[59 µM],.,-12%,40%,-1%
CC(c1ccc(F)cc1)n1cc(C(=O)NCc2ccccn2)nn1 (stereo not drawn),8%,14%,-1%,60%,-7%
O=C(c1cccc(Cl)c1)n1nc(-c2ccco2)nc1NCc1cccs1,-2%[59 µM],.,-12%,11%,19%
COc1ccc(-c2onc(C)c2C)cc1S(=O)(=O)Nc1cc(Cl)ccc1C,-19%[59 µM],.,-1%,28%,-19%
CC(C)Oc1ccc(C(=O)Nc2ccc(N(C)C)cc2)cc1,3.5µM*,-11%,12%,-19%,?
Cc1ccccc1Nc1nc(NCc2ccco2)c2ccccc2n1,?,.,?,?,56µM*
COc1ccc(C(=S)N2CCNCC2)cc1,2%[59 µM],.,6%,10%,0%
CN1C(C(=O)Nc2ccc(C(=O)O)cc2)=C(O)c2ccccc2S1(=O)=O,?,7%,-29%,-6%,79µM*
Cc1cc(C(=O)N/N=C/c2cc(N=Nc3ccccc3)ccc2O)n[nH]1,50µM*,-17%,-32%,5%,?
CCn1c(SCc2nc3sc(C(=O)O)c(C)c3c(=O)[nH]2)nnc1-c1ccc(Cl)cc1,?,-6%[11.4 µM],56µM*,42%,-3%
CC1=[N+](CC(=O)c2ccccc2)CCn2cccc21,32µM*,3%,-29%,33%,-17%

# Screening results deposited in PubChem BioAssay by National Center for Advancing Translational Sciences (NCATS).
